# A selection: hits, their analogues and other compounds. The true share with any hit is near 2.8%.
# PI4K2A inh – PI4K2A (human) kinase inhibition; hit rate 0.13% among 420,000; Q9BTU6; activity change, negative = inhibition, % at 76.9 µM; purified PI4K2A, ADP-Glo luminescence, 1 h; stronger effect = lower value; in the data active means activity change below about -50%; inconclusive means mostly about -30% to -49%;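 further: -100% = wells without enzyme as full effect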
# Target sequence (Q9BTU6 whole entry, looked up): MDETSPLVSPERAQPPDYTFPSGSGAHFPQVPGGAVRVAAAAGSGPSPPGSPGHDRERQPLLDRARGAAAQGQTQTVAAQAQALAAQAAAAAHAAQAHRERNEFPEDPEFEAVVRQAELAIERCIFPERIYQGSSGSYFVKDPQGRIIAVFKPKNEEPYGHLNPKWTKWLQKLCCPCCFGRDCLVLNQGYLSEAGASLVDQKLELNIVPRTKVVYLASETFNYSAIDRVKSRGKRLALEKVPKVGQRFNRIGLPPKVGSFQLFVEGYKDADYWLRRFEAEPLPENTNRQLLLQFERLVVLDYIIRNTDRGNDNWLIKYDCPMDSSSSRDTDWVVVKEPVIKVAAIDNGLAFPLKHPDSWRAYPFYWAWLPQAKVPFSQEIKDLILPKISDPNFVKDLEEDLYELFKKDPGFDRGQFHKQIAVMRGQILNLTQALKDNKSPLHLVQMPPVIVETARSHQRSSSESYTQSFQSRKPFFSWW
#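 Compounds are screened against recombinant PI4K2A using PI as substrate and ATP, the latter dispensed at 300 microM. Reactions run one hour at ambient temperature before ADP-Glo detection; full inhibition defined by wells lacking enzyme.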
# POLB inh – inhibitors of human DNA polymerase beta. P06746. hit rate 1.3% among 340,000. Pol beta primer extension/strand displacement, fluorescence kinetic. Potency, µM (titrated, usually from 114 µM), for inactives: at the top dose activity change, negative = inhibition, most hits filed as inhibitors; further: potency means the concentration at half of the fitted maximal effect; on the % scale 0 is the no-effect control and ±100 the full control effect
#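 Enzyme-only controls used 10 nM Pol beta; buffer lacking enzyme served as negative control. Compound preincubated 15 min, then 50 nM substrate added; 0 and 10 min reads at room temperature.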
# Pol eta inh-1 – DNA polymerase eta (human) inhibition | Q9Y253 | recombinant Pol eta, fluorescent DNA replication assay | Potency, µM (titrated, usually from 114 µM), inactives show top-dose activity change, negative = inhibition, usual class: inhibitors | hit rate 1.2% among 390,000 | AID 588591; further: potency means the concentration at half of the fitted maximal effect; on the % scale 0 is the no-effect control and ±100 the full control effect
#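 Pol eta (10 nM) was preincubated with compounds for 15 min at room temperature, after which fluorescent replication substrate (50 nM final) was added to start the reaction. Fluorescence was read kinetically at 0 and 10 min.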
# POLI inh – blocks human DNA polymerase iota activity; Q9UNA4; Pol iota fluorescent replication assay, 10 min; Potency, µM (top dose mostly 115 µM), without a hit: at the highest dose activity, negative = inhibition, most hits filed as inhibitors; hit rate 1% among 390,000; AID 588590; further: potency means the concentration at half of the fitted maximal effect
#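 Pol iota at 10 nM preincubated 15 min with compounds at room temperature; reaction started with fluorescent substrate, 50 nM final. Fluorescence read kinetically at 0 and 10 min; buffer-only wells as negative control.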
# Pol kappa inh-1 – blocks human DNA polymerase kappa activity. Q9UBT6. Potency, µM (doses to about 107 µM), for inactives: at the highest dose activity, negative = inhibition, hits mostly inhibitors. hit rate 0.53% among 400,000. AID 588579. purified Pol kappa, fluorescent DNA synthesis assay, 10 min; further: potency means the concentration at half of the fitted maximal effect; on the % scale 0 is the no-effect control and ±100 the full control effect
#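 Here, compound and 10 nM enzyme are combined for 15 min at room temperature; adding 50 nM substrate (final) starts DNA synthesis, tracked by fluorescence at 0 and 10 min against buffer-only wells.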
# PI5P4Ka inh – inhibitors of human PI5P4K alpha | PI5P4Kalpha enzyme, ADP-Glo luminescence, 60 min; stronger effect = lower value | AID 652105 | hit rate 1.2% among 330,000 | P48426 | max response, %; active means max response of -50% or lower; inconclusive means between -30% and -50%; inactive means -30% or higher; further: value at the top dose of about 77 µM; on the % scale 0 is the no-effect control and ±100 the full control effect
#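 Controls without substrate or without enzyme flank wells where PI5P4Kalpha converts substrate using 5 microM ATP (final). Incubation lasts 60 minutes at room temperature; ADP formed is read by ADP-Glo luminescence.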
# TbPGK inh – TbPGK inhibition, hit validation; shares compounds with Pol kappa inh-1; TbPGK coupled GAPDH assay, Kinase-Glo luminescence; Potency, µM (highest dose often 57.5 µM), for the others: top-dose activity change, negative = inhibition, actives largely listed as inhibitors; hit rate 79% among 500; further: potency means the concentration at half of the fitted maximal effect; on the % scale 0 is the no-effect control and ±100 the full control effect; nearly all actives have a fitted effect of over 65% in size
# Pol iota confirm – Human Pol iota inhibitor confirmatory assay | shares compounds with Pol kappa inh-1 | AID 720496 | hit rate 77% among 1,500 | Potency, µM, actives largely listed as inhibitors | Pol iota primer extension, TAMRA/BHQ fluorescence; further: potency means the concentration at half of the fitted maximal effect
# Pol kappa inh-2 – Pol kappa (human) inhibition, cherry-pick confirmation. shares compounds with Pol eta inh-1. purified Pol-kappa, fluorescent strand-displacement substrate. Potency, µM, usual class: inhibitors. hit rate 76% among 920. AID 720501; further: potency means the concentration at half of the fitted maximal effect
# Pol eta inh-2 – Pol eta (human) inhibition, cherry-pick confirmation. Pol eta primer extension, TAMRA/BHQ fluorescence, 10 min. hit rate 64% among 2,600. shares compounds with Pol eta inh-1. Potency, µM, actives largely listed as inhibitors; further: potency means the concentration at half of the fitted maximal effect
# Active calls of the source: *; ? = inconclusive; . = no result given; ! = not confirmed by another sample; [ ] = remark or other dose. Unless noted, the call rests on the fitted dose curve; in most records, active means well fitted curve in the direction sought with a large enough effect; inconclusive means small, poorly fitted or top-dose-only effect, or another doubt; inactive means no such curve, though single readings can be large; an effect the other way counts as inactive or inconclusive.
SMILES,PI4K2A inh,POLB inh,Pol eta inh-1,POLI inh,Pol kappa inh-1,PI5P4Ka inh,Pol iota confirm,Pol eta inh-2,others
CC(=O)c1ccc(NC(=O)CN2C(=O)CCc3cc(S(=O)(=O)N4CCC(C)CC4)ccc32)cc1,-9.0,35.5µM*,25.1µM*,?,-9.7%[60.1 µM],.,53.2*,37.9*,Pol kappa inh-2=?
O=C(CSc1nnc(-c2cccc(S(=O)(=O)N3CCCC3)c2)n1-c1ccccc1)Nc1ccc(C(=O)O)cc1,1.9,31.6µM*,35.5µM*,?,?,?,42.3*,42.6*,
O=C(N/N=C/c1ccccc1[N+](=O)[O-])c1ccc2nc[nH]c2c1,10.0,22.3%,-18.6%,-8.0%,-0.2%,0.8,.,.,
CC(=O)Nc1sc2c(c1-c1nc3ccccc3s1)CN(C(C)C)CC2,4.0,.,?,12.6µM*,50.1µM*,.,23.8*,.,Pol kappa inh-2=16.8*
COc1ccc(-c2noc(CSCC(=O)Nc3cccc(C(F)(F)F)c3)n2)cc1OC,10.4,-19.3%,-11.5%,3.7%,-24.9%,.,.,.,
Cc1ccccc1-n1c(=O)c2ccccc2n2cnnc12,1.7,-0.6%,-10.5%,19.5%,-12.9%,-0.1,.,.,
Cc1ccc(CSCCC(=O)N2CCN(c3ccc(F)cc3)CC2)cc1,6.0,1.9%,-7.8%,-17.9%,-6.0%[60.1 µM],.,.,.,
O=C(CSc1nc2[nH]c(=O)cc(O)c2s1)Nc1cccc(Br)c1,-5.7,.,-9.0%,-5.9%,3.2%,?,.,.,
CCC(COC)Oc1cc(NCc2ccccc2)c2ncn(C(C)C)c2c1 (stereo not drawn),?,.,79.4µM*,3.16µM*,4.8%,-0.3,47.4*,75.7*,
CCOC(=O)C1CCCN(C(=O)c2cc(-c3ccncc3)nc3ccccc23)C1 (stereo not drawn),0.7,.,-23.3%,32.3%,1.1%,-3.2,.,.,
COc1cccc2c1C(=O)c1c(O)c3c(c(O)c1C2=O)C[C@@](O)(C(=O)CO)C[C@@H]3OC1CC(N)C(O)C(C)O1 (stereo partly drawn),-4.5,.,5.01µM*,35.5µM*,10.6µM*!,-16.1,16.8*,60.1*,Pol kappa inh-2=9.47*
Cc1ccc2c(CC(=O)NCC(=O)Nc3c(C)cccc3C)coc2c1,0.7,.,?,?,-26.0%,-16.7,.,.,
Cc1c(C(=O)O)sc2nc(/C=C/c3ccccc3OC(F)F)[nH]c(=O)c12,-0.4,39.8µM*,?,?,-0.8%,-63.0*,75.2*,?,
O=C(NNC(=O)c1ccccc1Br)c1ccc2nc[nH]c2c1,-2.8,22.4µM*,22.4µM*,?,?,?,?,53.6*,
CCOc1ccc(NC(=S)NC(=O)/C=C/c2ccco2)cc1,-4.2,-16.9%,3.4%,116.6%,2.1%,-12.0,.,.,
Cc1cc(C)c2c(c1)NC(C(=O)O)C1CC=CC21 (stereo not drawn),-29.2,?,11.2µM*,12.6µM*,25.1µM*,-79.0*,26.7*,23.9*,Pol kappa inh-2=6.7*
CC(CNc1ccccc1O)C(=O)O (stereo not drawn),-7.3,8.91µM*,25.1µM*,?,?,-3.1,.,60.1*,TbPGK inh=?
O=C(OCc1cn(Cc2c(F)cccc2F)nn1)N1CCOCC1,-5.7,.,.,.,.,.,.,.,
O=C(NCc1ccccc1Cl)c1ccccc1NC(=O)c1nsc2ccccc12,-11.2,0.5%,18.2%,-19.4%,-10.7%[60.1 µM],.,.,.,
COc1cc(/C=C(\C#N)c2nc3ccccc3[nH]2)ccc1OCc1ccc(F)cc1,-3.6,11.2µM*,79.4µM*,?,-21.1%,.,67*,?,
CCOc1ccc(CNC(=O)c2ccc3c(c2)sc2nc(-c4ccc(OC)cc4)cn23)cc1,2.1,-1.8%,-12.0%,1.4%,-17.0%,.,.,.,
N/C(=N\OC(=O)c1ccc2ccccc2c1)c1ccccn1,-58.0*,1.2%,-12.5%,10.6%,5.1%,-18.4,.,.,TbPGK inh=?
CCC(Sc1nc2ncccc2[nH]1)C(=O)Nc1cccc(OC)c1 (stereo not drawn),-14.0,1.3%,-16.2%,4.0%,-4.0%,.,.,.,
c1ccc2nc3c(cc2c1)CCCC3,.,.,.,-4.8%,-26.2%,.,.,.,
O=C(N/N=C/c1cn(Cc2ccccc2)c2ccccc12)c1cc(O)cc(O)c1,3.4,31.6µM*,44.7µM*,?,?,?,33.6*,30.1*,Pol kappa inh-2=18.9*
SMILES,PI4K2A inh,POLB inh,Pol eta inh-1,POLI inh,Pol kappa inh-1,PI5P4Ka inh,Pol iota confirm,Pol eta inh-2,others
O=C(/C=C/c1ccccc1)Nc1sc2c(c1C(=O)O)CCC2,-11.7,4.6%,-9.9%,?,?,?,.,.,
COc1ccc(/C=N\NC(=O)c2c(C)nc3ccc(Br)cn23)cc1,-0.6,?,?,?,-32.5%,3.6,?,.,
CCc1ccc(C(=O)c2cn(CC(=O)Nc3ccc4c(c3)OCO4)c3cc(OC)c(OC)cc3c2=O)cc1,-1.4,6.31µM*,79.4µM*,51.7%,4.5%,.,42.3*,.,
COc1cccc(NC(=O)Cn2c(=O)ccc3cc(S(=O)(=O)N4CCC(C)CC4)ccc32)c1,1.6,-9.2%,-1.5%,-2.2%,-10.5%[60.1 µM],.,.,.,
CCOC(=O)/C(C#N)=C/c1ccc(-c2ccc(C)cc2)o1,3.3,2.4%,-9.6%,-14.4%,-15.8%,.,.,.,
O=C1C=C(O)CC(c2ccco2)C1 (stereo not drawn),-6.9,6.31µM*,3.16µM*,4.47µM*,?,-3.9,75.2*,30.1*,Pol kappa inh-2=16.8*
Cc1ccc(/C=C/c2nc3sc(C(=O)O)c(C)c3c(=O)[nH]2)cc1[N+](=O)[O-],4.9,?,39.8µM*,0.6%,-7.3%,?,29.9*,?,
COc1cccc2c1C(=O)c1c(O)c3c(c(O)c1C2=O)CC(O)(C(C)=O)CC3OC1CC(N(C)C)C(O)C(C)O1 (stereo not drawn),-8.7,.,11.2µM*,22.4µM*,?,-0.1,10.6*,19*,Pol kappa inh-2=23.8*

# Compound activity: PubChem, National Center for Advancing Translational Sciences (NCATS)
